From PubChem BioAssay
This is a sample that favours compounds with a hit; in the whole collection about 4% have one here.
Peg3 promoter – inhibitors of Peg3 promoter | HeLa PEG-Prom luciferase reporter, luminescence, overnight | inhibition, % at 20 µM | 360,000 tested, 1.7% active | AID 588405;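 active means inhibition of at least 50% at 20 µM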
CF NFkB block – inhibitors of cystic fibrosis induced NF-kB. KKLEB NF-kB-GFP reporter, PAF-induced, GFP fluorescence overnight. inhibition, % at 5 µM. 360,000 tested, 0.86% active;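 active means at least 50% inhibition at 5 µM, scaled per plate between neutral and stimulator controls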;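 further: PAF is a Pseudomonas aeruginosa culture filtrate used as stimulus; plate controls were PAF-stimulated DMSO wells for no effect and unstimulated DMSO wells for full effect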
KKLEB tox – CF airway cell cytotoxicity counter-screen; AID 602141; activity change (cytotoxicity), % at 5 µM; KKLEB CF airway cells viability, ATPlite luminescence, overnight; stronger effect = lower value; cells stimulated with P. aeruginosa culture filtrate; 360,000 tested, 0.36% active;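 active means corrected activity change at or below -50% at 5 µM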
TROY signal inh – inhibitors of TROY-dependent NF-kB signaling. Q293 LMP1-TROYcd NF-kB luciferase reporter, 4 h. inhibition, % at 10 µM. 360,000 tested, 0.98% active. AID 1347056;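 active means compounds whose plate-normalised and pattern-corrected inhibition of the luciferase reporter signal at the single screening dose is 50% or more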
TWEAK-Fn14 inh – TWEAK-Fn14 signaling inhibition. TWEAK-stimulated Fn14 reporter cells, luciferase luminescence, 8 h. AID 1159606. 360,000 tested, 2% active. inhibition, % at 10 µM; in the data active means inhibition above about 50%
HIF-2a block – inhibitors of HIF-2a | 360,000 tested, 0.72% active | inhibition, % at 18.8 µM | AID 624352 | 786-0 RCC cells HIF-2a reporter, luciferase luminescence, overnight;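 active means inhibition of the luminescence signal of 40% or more relative to plate controls, in a single-dose primary screen at 18.75 µM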
An asterisk follows results filed as active.

SMILES	Peg3 promoter	CF NFkB block	KKLEB tox	TROY signal inh	TWEAK-Fn14 inh	HIF-2a block
CC(=O)Nc1ccc(S(=O)(=O)NCCC(=O)NNC(=O)c2ccccc2O)cc1	7.5	11.9	-0.6	-1.3	7.3	-5.6
COc1cc([N+](=O)[O-])cc(/C=N/NC(=O)c2ccc(C)nc2)c1O	5.7	-3.6	0.0	-7.7	10.3	4.6
Cc1ccc(S(=O)(=O)N2CCCCC2)cc1NCC(=O)Nc1ccc(Br)cc1F	18.8	-18.2	-2.7	52.6*	80.0*	11.3
C=CCOC(=O)C1=C[C@H](c2ccc3c(c2)OCO3)C[C@H](OCCCCO)O1	-18.1	-13.8	11.1	-39.9	-23.8	-7.4
O=C(CCNC(=O)N1CCn2c1nc1ccccc12)NCc1ccccc1	-8.6	4.2	5.9	-5.3	-23.4	4.6
Fc1ccc(-c2cnn3c(-c4ccncc4)ccnc23)cc1	-125.3	11.8	-14.7	-7.6	61.0*	-154.5
COc1cccc(NC(=O)Nc2nccc(C)n2)c1	-25.7	-13.3	-3.4	25.6	62.1*	-24.6
Cc1cc(Cl)ccc1NC(=S)NCCC(c1ccccc1)c1ccccc1	67.7*	1.7	-6.8	43.2	0.2	16.8
COc1ccccc1CNC(=O)C1(C)CCN1Cc1ccc2ccccc2c1 (centres undefined)	19.1	20.4	-1.7	24.7	31.9	20.8
Cc1cccc2c3nc4ccccc4nc3n(C)c12	-178.8	-60.5	5.6	-31.9	53.7*	-160.6
CC1CCN(S(=O)(=O)c2cc(F)ccc2CN2C(=O)c3cccnc3C2=O)CC1	-3.0	-3.1	-1.1	-8.8	-14.1	4.0
COc1ccccc1CNC(=O)C1CCN(c2ncnc3c2nc2n3CCCCC2)CC1	17.7	23.0	0.4	9.1	1.3	16.4
COc1ccc(CNC(=O)c2cn(Cc3ccccc3F)c(=O)s2)cc1	12.5	5.7	-16.5	1.1	-6.8	4.5
CCc1cc2c(=O)c(-c3cscn3)coc2c(CN(C)C)c1O	13.4	15.6	-13.0	66.3*	-62.9	11.4
Cc1nc2ccc([N+](=O)[O-])cc2nc1C	8.6	-12.6	4.1	0.8	16.7	9.8
Cc1ccc(/C=C2/SC(=S)N(c3ccc(S(=O)(=O)Nc4nccs4)cc3)C2=O)cc1	-0.7	17.2	-15.1	61.2*	63.9*	16.4
Cc1ccc(-c2nsc3c(N4CCC(C(N)=O)CC4)ncnc23)cc1	-141.4	-8.8	-19.4	45.1	59.5*	-132.7
CCCCCCC[C@@H](C/C=C/CCC(=O)N(C)C/C(=C/Cl)C/C(=C\C(=O)N1CC(OC)=CC1=O)OC)OC	40.8	54.4*	-60.8*	-69.8	16.7	8.5
COc1cc(C)c(CN2CCN(C(C)C(=O)NC(C)c3ccccc3)CC2)cc1OC (centres undefined)	-7.0	10.9	-8.4	2.0	-1.4	11.9
O=C(O)c1ccc(-n2cc(-c3cc4ccccc4oc3=O)[nH]c2=S)cc1	6.2	0.9	5.7	72.4*	73.1*	-12.9
Clc1ccc2ccc3cccnc3c2n1	-23.7	-26.6	-4.1	-22.1	-6.8	-27.6
CCOC(=O)c1sc(NC(=O)Nc2ccc(Cl)cc2)cc1C	-118.0	48.3	-37.5	18.2	66.7*	-254.2
CCn1cc(C(=O)NCCCOC(C)C)c(=O)c2cc(S(=O)(=O)N3CCOCC3)ccc21	18.2	-3.2	8.6	-12.6	-1.8	6.7
COCCNC(=S)N1CCC2CC1c1c(Cl)cccc12 (centres undefined)	-5.3	-14.5	-5.0	-7.4	4.6	5.6
Cc1ccc(-n2cnc3cc(NCc4cccs4)ccc32)cc1	-244.3	8.1	-9.1	-16.4	42.4	-131.5
SMILES	Peg3 promoter	CF NFkB block	KKLEB tox	TROY signal inh	TWEAK-Fn14 inh	HIF-2a block
CCOc1ccc2nc(COC(=O)c3cccs3)c(C(=O)c3ccccc3)[n+]([O-])c2c1	-42.4	13.6	0.7	40.6	34.0	-54.1
Cc1ccnc(NC(=O)c2sc3ccccc3c2Cl)c1	-75.8	-15.0	-75.2*	53.9*	74.8*	-86.0
Cc1cc(/C=N/n2cnnc2)c(C)n1-c1ccc(OCc2ccc(Cl)cc2Cl)cc1	40.5	-2.2	-2.7	77.5*	61.0*	80.8*
Cc1ccc(SCc2cc(=O)[nH]c(SCC(=O)Nc3cc(Cl)ccc3Cl)n2)cc1	13.7	4.9	6.9	59.0*	-12.0	19.7
NS(=O)(=O)c1ccc(CCNC(=O)COC(=O)Cc2c(F)cccc2Cl)cc1	9.7	-14.1	1.1	13.0	4.9	-2.2
O=C1NCN(c2ccccc2)C12CCN(CCCC(c1ccc(F)cc1)c1ccc(F)cc1)CC2	82.0*	9.0	20.9	27.4	-19.6	-8.9
CCn1c(SCC(=O)N/N=C/c2ccc(C)o2)nnc1-c1ccc(C)cc1	-5.6	10.0	-15.9	-21.1	60.9*	9.0
Cc1nc(N2CCC(C)CC2)c2c(C)c(C(=O)Nc3ccc4c(c3)OCCO4)sc2n1	6.8	25.7	-3.7	20.6	-24.8	-17.0
CC(C)=CCc1c(O)c(CC=C(C)C)c2c(c1O)C(=O)CC(c1ccc(O)cc1)O2 (centres undefined)	5.6	26.8	-8.4	2.9	8.7	-34.0
Cn1c(CN2CCCCC2)nc2cc(NC(=O)c3ccccc3Cl)ccc21	1.9	-1.0	6.8	22.0	51.7*	-7.9
Cc1ccc(NS(=O)(=O)c2ccc(NC(=O)CN(c3cc([N+](=O)[O-])ccc3C)S(C)(=O)=O)cc2)c(C)c1	50.1*	-17.2	24.9	38.6	62.4*	11.1
Cc1nc2c(-c3ccc(F)cc3)cnn2c(N)c1-c1ccccc1	-10.4	-1.1	-53.8*	93.6*	104.2*	24.9
CN(C(=O)c1ccc(F)cc1)c1ccc(OCC(=O)Nc2ccccc2C(=O)O)cc1	8.8	21.3	-6.7	22.8	-7.8	8.4
CCCC[C@@H](CNC)NC[C@H](Cc1ccc(O)cc1)NCCc1ccc(OCC)cc1	96.6*	12.4	-11.8	4.7	-6.9	-1.9
COc1cccc(N2CC(=O)Nc3c(oc4nc(-c5ccccc5)cc(C)c34)C2=O)c1	-0.8	1.4	-4.9	70.9*	40.6	14.9
COc1ccc(OCC(O)Cn2c(=N)n(Cc3ccccc3)c3ccccc32)cc1 (centres undefined)	46.2	4.7	-19.0	11.9	22.6	2.7
O=C(COc1ccc(CO)cc1Cl)Nc1ccc(F)cc1	-112.7	-7.2	-7.4	6.8	62.8*	-76.0
c1ccn2cc(-c3ccc4c(c3)OCCO4)nc2c1	-29.2	-1.6	-19.4	21.0	78.2*	2.2
COC(=O)c1sccc1N/N=C/c1cccc(Oc2ccccc2)c1	-123.5	-4.7	13.9	70.6*	52.6*	-83.1
CCn1nnnc1SCC(=O)Nc1nc2ccccc2s1	-81.9	1.3	6.5	-24.7	39.0	-69.5
CCNc1ncnc2[nH]ncc12	3.0	13.0	6.0	-1.9	-1.3	8.3
